# Reference: PubChem BioAssay
# Unmarked numbers belong to inactive results. No rule for the calls is given here.
# Molecular target: Pantothenate synthetase (Mycobacterium tuberculosis (strain ATCC 25618 / H37Rv)) (UniProt P9WIL5)
# Assay: Coupled enzyme confirmation of inhibitors against recombinant Mtb PanC (AID 375);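 also: 0% = full reaction with vehicle and 100% = no enzyme background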
# Conditions: coupled enzyme assay; at 10 µM, stronger effect = higher value
# Pantothenate synthetase (Mycobacterium tuberculosis (strain ATCC 25618 / H37Rv)), sequence (P9WIL5 whole entry, looked up): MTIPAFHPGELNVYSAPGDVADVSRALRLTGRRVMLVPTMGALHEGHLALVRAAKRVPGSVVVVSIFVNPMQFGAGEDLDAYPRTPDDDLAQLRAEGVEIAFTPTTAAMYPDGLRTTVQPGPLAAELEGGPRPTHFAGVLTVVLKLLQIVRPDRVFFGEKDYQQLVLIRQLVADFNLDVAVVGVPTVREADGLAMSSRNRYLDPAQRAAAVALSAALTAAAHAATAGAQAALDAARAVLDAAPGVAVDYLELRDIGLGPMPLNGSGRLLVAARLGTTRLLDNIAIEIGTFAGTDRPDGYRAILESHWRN
row,Compound,inhibition
1,COc1ccc(N2Cc3ccccc3C2)cc1Cl,0%
2,CCOc1ccc(CCNc2nc3c(c(=O)n(C)c(=O)n3C)n2CC)cc1OCC,0%
3,CCOC(=O)C1CCCN(C(=O)c2cc(=O)c3ccccc3o2)C1 (configuration not stated),5%
4,Cc1cccc(NC2SC(=O)N(c3ccccc3)C2=O)c1 (configuration not stated),0%
5,CCN(CC)CC#CCOC(=O)C(O)(c1ccccc1)C1CCCCC1 (configuration not stated),1%
6,O=S(=O)(c1cccs1)N1CCN(C/C=C/c2ccccc2)CC1,0%
7,CCc1ccccc1NC(=O)CCc1nc(-c2ccc(C)cc2)no1,0%
8,CC(=O)Nc1cccc(NC(=O)CSc2nnnn2C(C)C)c1,5%
9,COc1nc(N2CCOCC2)nc(-n2cccc2)n1,2%
10,Cc1ccc(C(C(=O)NC2CCCCC2)N2CCOCC2)cc1 (configuration not stated),0%
11,Cc1ccccc1OCc1nnc2n1CC(C)S2 (configuration not stated),0%
12,Cc1cc(C)n(-c2nnc(C)n2/N=C/c2ccccc2F)n1,9%
13,CCc1nnc(NC(=O)c2ccc(S(=O)(=O)NC3CCCCC3)cc2)s1,0%
14,COc1ccccc1C1/C(=C(/O)c2ccccc2)C(=O)C(=O)N1CC(C)C (configuration not stated),0%
15,O=C1CC(c2ccc(Cl)cc2)n2nc(N3C(=O)c4ccccc4C3=O)nc2N1 (configuration not stated),5%
16,CCCCn1c(CNC(=O)CCC)nc2ccccc21,4%
17,COc1cccc(-c2nc3n(n2)C(c2ccccc2Cl)C(C(N)=O)=C(C)N3)c1 (configuration not stated),0%
